# Test results taken from PubChem BioAssay (EPA / NIEHS).
# Active and inactive are the calls of the source. How the source made its calls: active means hit-call score of the fitted dose curve at least 0.9, where 1 is the maximum; inactive means score below 0.9.
# Read-out: ABC Transporter (ABCC3), ABCC3 (gene 8714)
# Assay: LTEA_HepaRG_ABCC3: Life Technologies and Expression Analysis (LTEA) Assay for ABC Transporter (ABCC3) using HepaRG (AID 2283462)
# Conditions: mRNA level, 48 h; actives raise or lower the signal
# Description: LTEA_HepaRG is a cell based, multiplexed-readout assay that uses HepaRG, a human liver cell line, with measurements taken at 48 hours after chemical dosing on a 96-well plate.LTEA_HepaRG_ABCC3 is one of 102 assay component(s) measured in the LTEA HepaRG cell culture assay. It is a marker of NR mediated transport.Data from the assay component LTEA_HepaRG_ABCC3 was analyzed into 1 endpoint. This assay endpoint, LTEA_HepaRG_ABCC3, was analyzed with bidirectional fitting relative to DMSO as the negative control and baseline of activity. Using a type of inducible reporter, measures of mRNA induction for gain or loss-of-signal activity can be used to understand regulation of transcription factor activity. To generalize the intended target to other relatable targets, this assay endpoint is annotated to the transporter intended target family, where the subfamily is ABC transporter.
# A total of 1060 chemcials from the ToxCast library were tested in eight-point concentration-response experiments. Cell culture and cytotoxicity assays were conducted at Thermo Fisher Scientific's Custom Services facility (Madison, WI). A single lot of human HepaRG cells (Thermo Fisher Scientific, Frederick, MD) was used for the cell culture experiments. 96-well format collagen type I coated plates of human HepaRG cells were prepared using established methods. Briefly, cryopreserved HepaRG cells were thawed, plated at a density of approximately 100,000 cells/well in HepaRG Thaw, Plate, and General Purpose media (HPRG770, Thermo Fisher Scientific), and incubated for 48 hours. 0.5% DMSO was selected as vehicle control to balance the requisite need of DMSO in HepaRG cultures to maintain differentiation (for example, baseline metabolism, proportions of hepatocytes vs. cholangiocytes), while enabling further hepatic receptor pathway activation (for example, PXR and CAR) in response to chemical exposure. 48 hours after plating, the culture medium was replaced with HepaRG Serum-Free Incudtion Media. Cells were exposed to each test chemical in duplicate and maintained in CO2 incubators for another 48 hours. Chemical plates were thawed to room temperature and 200x concentrations of treatment groups were prepared. 8-point conentration-reponse curves were made with the highest exposure at 100 uM, followed by half-log dilutions, all in 0.5% DMSO. Each test plate contained variouse controls, induction positive controls (1mM phenobarbital), cytotoxicity positive controls ([…] aflatoxin B1), vehicle controls (0.5% DMSO), and total lysis controls (0.5% DMSO). Cell morphology images were taken using an Essen IncuCyte FLR automated microscope, with six 96-well plates imaged in about 24 minutes. Images were captured and exported and JPEG files. Spent culture media was transfered to black-well plates for the LDH assay, and remaining media was sorted at -80 C for later use. Cells were treated with RLT buffer and frozen until shipped for gene expression analysis. Total RNA was isolated from the cell suspension in 75 uL of Buffer RLT (Qiagen, Germantown, MD 20874) by Quintiles/Expression Analysis (Durham, NC) using a custom isolation procedure. Total RNA from each plate well was transferred to a preamplification plate. Fluidigm's 96.96 Dynamic ArrayTM (Fluidigm, Amsterdam, the Netherlands) technology was used for gene expression analyses by quantitative reverse transcription polymerase chain reaction (qRT-PCR, performed by Quintiles/Expression Analysis, Durham, NC)89. Standard TaqManTM Assays (Applied Biosystems/ThermoFisher Scientific, Foster City, CA) were used to assess the expression of 93 genes selected based on their selectivity and sensitivity to important hepatic receptors known to be modulated by environmental chemicals; importance in human hepatocyte functionality; and hepatotoxicity. […]
SMILES,outcome,AC50
CCC(=NOC/C=C/Cl)C1=C(O)CC(C2CCOCC2)CC1=O (stereo not given),inactive,
CCCSP(=O)(OCC)Oc1ccc(Br)cc1Cl (stereo not given),inactive,
CCOP(=O)(SC(C)CC)N1CCSC1=O (stereo not given),inactive,
CNC(=O)ON=C(C)SC,inactive,
CCOP(=S)(OCC)Oc1cc(C)nc(C(C)C)n1,inactive,
C[Si](Cn1cncn1)(c1ccc(F)cc1)c1ccc(F)cc1,inactive,
CCNc1nc(Cl)nc(NC(C)(C)C#N)n1,inactive,
C=C(C)[C@H]1Cc2c(ccc3c2O[C@@H]2COc4cc(OC)c(OC)cc4[C@@H]2C3=O)O1,inactive,
CCCCOC(=O)[C@@H](C)Oc1ccc(Oc2ccc(C#N)cc2F)cc1,inactive,
Nc1c(Cl)cc([N+](=O)[O-])cc1Cl,inactive,
CC(COc1ccc(Oc2ccccc2)cc1)Oc1ccccn1 (stereo not given),inactive,
N#CSCSC#N,inactive,
CC1(C(=O)Nc2ccc(O)c(Cl)c2Cl)CCCCC1,inactive,
CCCCN(CC)c1c([N+](=O)[O-])cc(C(F)(F)F)cc1[N+](=O)[O-],inactive,
CCOC(=O)CC(SP(=O)(OC)OC)C(=O)OCC (stereo not given),inactive,
COc1cccc(C(=O)NN(C(=O)c2cc(C)cc(C)c2)C(C)(C)C)c1C,inactive,
CN(C)NC(=O)CCC(=O)O,inactive,
COc1cc(OC)nc(Sc2cccc(Cl)c2C(=O)O)n1,inactive,
CC(C)[C@H](C(=O)O[C@H](C#N)c1cccc(Oc2ccccc2)c1)c1ccc(Cl)cc1,inactive,
CCC(=O)Nc1ccc(Cl)c(Cl)c1,inactive,

SMILES,outcome,AC50
COP(=O)(NC(C)=O)SC (stereo not given),inactive,
CCCOCC(=Nc1ccc(Cl)cc1C(F)(F)F)n1ccnc1,inactive,
CNc1cnn(-c2cccc(C(F)(F)F)c2)c(=O)c1Cl,inactive,
CCCCSP(=O)(SCCCC)SCCCC,inactive,
CON=C(C(=O)OC)c1ccccc1CON=C(C)c1cccc(C(F)(F)F)c1,inactive,
CC1=NNC(=O)N(/N=C/c2cccnc2)C1,inactive,
S=C1NCCN1,inactive,
COP(=O)(OC)C(O)C(Cl)(Cl)Cl (stereo not given),inactive,
COc1ccc(C(=CC(=O)N2CCOCC2)c2ccc(Cl)cc2)cc1OC,inactive,
C[N+]1(C)CCCCC1,inactive,
Cc1cc(C2CC2)nc(Nc2ccccc2)n1,inactive,
CCc1cccc(CC)c1N(COC)C(=O)CCl,inactive,
CSc1nc(NC(C)C)nc(NC(C)C)n1,inactive,
Cc1ccn2nc(S(=O)(=O)Nc3c(F)cccc3F)nc2n1,inactive,
CSC1=N[C@@](C)(c2ccccc2)C(=O)N1Nc1ccccc1,,23.2 µM (active)
O=C(O)c1cc(Oc2ccc(C(F)(F)F)cc2Cl)ccc1[N+](=O)[O-],inactive,
CC(C1CC1)C(O)(Cn1cncn1)c1ccc(Cl)cc1 (stereo not given),inactive,
CC[C@H](C)[C@H]1O[C@]2(C=C[C@@H]1C)C[C@@H]1C[C@@H](C/C=C(\C)[C@@H](O[C@H]3C[C@H](OC)[C@@H](O[C@H]4C[C@H](OC)[C@@H](NC)[C@H](C)O4)[C@H](C)O3)[C@@H](C)/C=C/C=C3\CO[C@@H]4[C@H](O)C(C)=C[C@@H](C(=O)O1)[C@]34O)O2,,31.6 µM (active)
CC(Oc1cccc(Cl)c1)C(=O)O (stereo not given),inactive,
C#CCC1=C(C)C(OC(=O)C2C(C=C(C)C)C2(C)C)CC1=O (stereo not given),inactive,
